In PubChem BioAssay (NCATS) one finds Potency data, which are given here for 20 molecules.

Results filed as inconclusive are left out. Where a call stands in place of a potency, no number is given. Calls of active or inactive are those of the source. The call rests on the fitted dose curve; in most records, active means well fitted curve in the direction sought with a large enough effect; inconclusive means small, poorly fitted or top-dose-only effect, or another doubt; inactive means no such curve, though single readings can be large; an effect the other way counts as inactive or inconclusive.
Further: nearly all actives have a fitted effect of over 70% in size.
Potency means the concentration at half of the fitted maximal effect.

The nature of the first test: Primary qHTS for inhibitors of nuclear receptor binding SET domain protein 2 (NSD2) in an isogenic RCH-ACV NSD2 p.E1099K mutant (9B) (AID 1645876). To be noted: RCH-ACV NSD2 E1099K (9B) viability, CellTiter-Glo, 72 h; series mostly up to 44.9 µM.
Take `CC1(C)CC(NC(=O)C(=O)Nc2ccc(Cl)cc2)CC(C)(C)N1`: the Potency result was “inactive”.

On to `Cn1c2ccc(NC(=O)c3ccccc3)cc2c(=O)n2nc(C(=O)O)cc12`, for which the Potency entry was “inactive”.

Consider `COc1cc(Nc2nc3ccccc3nc2NS(=O)(=O)c2cccc(NC(=O)c3ccc(C)c(OC)c3)c2)cc(OC)c1`, for which the Potency result was “inactive”.

For the molecule `Nc1ncnc2c1c(COc1cccc(Cl)c1)nn2C1CCOCC1`, the Potency is 14.8 µM (active).

For `Cc1ccc(Cl)cc1N(CC(=O)Nc1c(F)cccc1F)S(C)(=O)=O`, the Potency entry was “inactive”.

As for `NC1=NC2(c3cc(NC(=O)c4ccc(F)cn4)ccc3F)COCC2CS1` (centres undefined), the Potency result was “inactive”.

With `Cc1ccc2[nH]c(=O)c(C3=NN(C(=O)CCC(=O)O)C(c4ccc(Br)cc4)C3)c(-c3ccccc3)c2c1` (centres undefined), the Potency entry was “inactive”.

As for `Cc1ccccc1-c1cc(N2CCN(C)CC2)ncc1N(C)C(=O)C(C)(C)c1cc(C(F)(F)F)cc(C(F)(F)F)c1`, the Potency result was “inactive”.

For the molecule `CCOc1nc2c(N)ncnc2n1CC`, the Potency entry was “inactive”.

With `COc1ccnc(CCc2nc3ncccc3[nH]2)c1`, the Potency result is “inactive”.

As for `CN[C@H](CNC(=O)N1CCC[C@@H]([C@@H](OCCNC(=O)OC)c2cccc(Cl)c2)C1)C[C@H]1CCCOC1`, the Potency result was “inactive”.

As for `Oc1ccc(CC2NCCc3cc(O)c(O)cc32)cc1` (centres undefined), the Potency result was “inactive”.

As for `Cc1ccc2nc(NC(=O)CSc3nc4c(c(=O)n3-c3ccc(F)cc3)SCC4)sc2c1`, the Potency entry is “inactive”.

Take `Cc1ccc(-n2nc(C(C)(C)C)cc2NC(=O)Nc2cc(COc3cccnc3)[nH]n2)cc1`: the Potency is 18.3 µM (active).

With `CCC1(O)CC2c3cc(OC)c(OC)cc3CCN2CC1CC(C)C` (centres undefined), the Potency entry is “inactive”.

Consider `C[C@@H](NC(=O)c1cc(C(=O)N[C@@H](Cc2ccccc2)[C@H](O)CNC2CC2)cc(N(C)S(C)(=O)=O)c1)c1ccccc1`, for which the Potency result is “inactive”.

Consider `COc1cccc(OC)c1-c1ccc(C[C@H](NC(=O)c2c(Cl)cccc2Cl)C(=O)O)cc1`, for which the Potency result was “inactive”.

With `N[C@@H](CCNCc1ccc(Cl)cc1)C(=O)N1CCCCC1`, the Potency entry was “inactive”.

In the case of `O=C(NC1CCN(CC(F)(F)F)CC1)c1ccc(-c2cccc(F)c2)nc1`, the Potency result is “inactive”.

Regarding `O=C(O)c1cc(C(F)(F)F)ccc1N1CC[C@H](OCc2ccccn2)C1`, the Potency entry was “inactive”.

A further test can be described thus: Primary qHTS for inhibitors of nuclear receptor binding SET domain protein 2 (NSD2) in an RCH-ACV wild type WT cells (2C) (AID 1645877). To be noted: RCH-ACV (leukaemia line) NSD2 WT (2C) viability, CellTiter-Glo, 72 h; series mostly up to 44.9 µM. (qHTS replaces the single test concentration by a dilution series.)
As to `CC1(C)CC(NC(=O)C(=O)Nc2ccc(Cl)cc2)CC(C)(C)N1`, the Potency result is “inactive”.

Consider `Cn1c2ccc(NC(=O)c3ccccc3)cc2c(=O)n2nc(C(=O)O)cc12`, for which the Potency entry is “inactive”.

Turning to `COc1cc(Nc2nc3ccccc3nc2NS(=O)(=O)c2cccc(NC(=O)c3ccc(C)c(OC)c3)c2)cc(OC)c1`, the Potency entry is “inactive”.

On to `Nc1ncnc2c1c(COc1cccc(Cl)c1)nn2C1CCOCC1`, for which the Potency was 16.6 µM (active).

As to `Cc1ccc(Cl)cc1N(CC(=O)Nc1c(F)cccc1F)S(C)(=O)=O`, the Potency entry is “inactive”.

For `NC1=NC2(c3cc(NC(=O)c4ccc(F)cn4)ccc3F)COCC2CS1` (centres undefined), the Potency result was “inactive”.

As for `Cc1ccc2[nH]c(=O)c(C3=NN(C(=O)CCC(=O)O)C(c4ccc(Br)cc4)C3)c(-c3ccccc3)c2c1` (centres undefined), the Potency entry was “inactive”.

For `Cc1ccccc1-c1cc(N2CCN(C)CC2)ncc1N(C)C(=O)C(C)(C)c1cc(C(F)(F)F)cc(C(F)(F)F)c1`, the Potency entry is “inactive”.

On to `CCOc1nc2c(N)ncnc2n1CC`, for which the Potency result was “inactive”.

Consider `COc1ccnc(CCc2nc3ncccc3[nH]2)c1`, for which the Potency entry was “inactive”.

Consider `CN[C@H](CNC(=O)N1CCC[C@@H]([C@@H](OCCNC(=O)OC)c2cccc(Cl)c2)C1)C[C@H]1CCCOC1`, for which the Potency entry was “inactive”.

As to `Oc1ccc(CC2NCCc3cc(O)c(O)cc32)cc1` (centres undefined), the Potency entry was “inactive”.

Consider `Cc1ccc2nc(NC(=O)CSc3nc4c(c(=O)n3-c3ccc(F)cc3)SCC4)sc2c1`, for which the Potency entry was “inactive”.

For `Cc1ccc(-n2nc(C(C)(C)C)cc2NC(=O)Nc2cc(COc3cccnc3)[nH]n2)cc1`, the Potency was 9.16 µM (active).

Consider `CCC1(O)CC2c3cc(OC)c(OC)cc3CCN2CC1CC(C)C` (centres undefined), for which the Potency result was “inactive”.

As for `COc1cccc(OC)c1-c1ccc(C[C@H](NC(=O)c2c(Cl)cccc2Cl)C(=O)O)cc1`, the Potency result is “inactive”.

Turning to `N[C@@H](CCNCc1ccc(Cl)cc1)C(=O)N1CCCCC1`, the Potency entry was “inactive”.

For the molecule `O=C(NC1CCN(CC(F)(F)F)CC1)c1ccc(-c2cccc(F)c2)nc1`, the Potency result is “inactive”.

Regarding `O=C(O)c1cc(C(F)(F)F)ccc1N1CC[C@H](OCc2ccccn2)C1`, the Potency entry was “inactive”.
